In PubChem BioAssay (NCI):
Values joined by “and” are separate entries in the source; they are usually repeats but may differ in a detail not shown here. Equal entries are not always repeated. The panel holds about 83,000 compounds, 20% with a hit somewhere; the sample as a whole holds those more often.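 Each cell line was grown in a 96-well plate and treated with one concentration of compound for 48 hours. Values below 10 were considered active.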 Active and inactive are the calls of the source.

Experiments:
Experiment in all cases: NCI-60 one-dose screen, 48 h (100 = growth as untreated, 0 = no growth, -100 = all killed)
[1] = system: NCI-H23 lung
[2] = system: NCI-H226 lung
[3] = system: NCI-H322M lung; details: 10 µM
[4] = system: HOP-62 NSCLC
[5] = system: NCI-H460 lung
[6] = system: HOP-92 NSCLC
[7] = system: 786-0 renal
[8] = system: COLO 205 colon
[9] = system: DU-145 prostate
[10] = system: K-562 leukemia
[11] = system: MALME-3M melanoma
[12] = system: MDA-MB-231 breast
[13] = system: RXF 393 renal
[14] = system: SF-268 CNS
[15] = system: SF-295 CNS
[16] = system: SF-539 CNS
[17] = system: UACC-257 melanoma
[18] = system: M14 melanoma; details: 10 µM
[19] = system: NCI-H522 lung; details: 10 µM unless noted
[20] = system: A549/ATCC NSCLC; details: 10 µM

Measured: growth

NNc1ccc2ccccc2c1
inactive: [1]; 10 µM 87.9% and 94.4% | [2]; 10 µM 87.3% and 85.8% | [3] 83% and 97.3% | [4]; 10 µM 81.1% and 97.4% | [5]; 10 µM 105% | [6]; 10 µM 97% and 95.6% | [7]; 10 µM 99.8% and 98.3% | [8]; 10 µM 94% and 109% | [9]; 10 µM unless noted 98.5% and 111% | [10]; 10 µM 86% and 115% | [11]; 10 µM 90.1% and 96.8% | [12]; 10 µM 68.7% and 90.1% | [13]; 10 µM unless noted 122% and 98.9% | [14]; 10 µM 75.8% and 96.8% | [15]; 10 µM 95.8% and 102% | [16]; 10 µM 86% and 100% | [17]; 10 µM 107% and 105% | [18] 89.6% and 96.8%

O=c1ccn(C2CC(O)C(COC(c3ccccc3)(c3ccccc3)c3ccccc3)O2)c(=O)[nH]1 (stereo not given)
inactive: [1]; 10 µM 101% | [1]; 100 µM 69.2% | [2]; 10 µM 91.7% | [2]; 100 µM 36.2% | [4]; 10 µM 89.2% | [4]; 100 µM 72% | [5]; 10 µM 91.2% | [5]; 100 µM 39.4% | [6]; 10 µM 87.8% | [6]; 100 µM 25.4% | [19] 53.6% [100 µM] | [7]; 10 µM 82% | [7]; 100 µM 65.5% | [8]; 10 µM 114% | [8]; 100 µM 59.4% | [9]; 10 µM 107% | [9]; 100 µM 55.7% | [10]; 10 µM 79.1% | [10]; 100 µM 26.5% | [11]; 10 µM 94.4% | [11]; 100 µM 70.7% | [12]; 10 µM 73.5% | [12]; 100 µM 66.1% | [13]; 10 µM 86.5% | [13]; 100 µM 36.6% | [14]; 10 µM 83% | [14]; 100 µM 42.9% | [15]; 100 µM 38.2% | [16]; 10 µM 97.2% | [16]; 100 µM 60.3% | [17]; 100 µM 55.2%

Oc1ccc(N=Nc2ccccn2)c(O)c1
inactive: [1]; 10 µM 29.2% | [2]; 10 µM 21.1% | [3] 31.6% | [4]; 10 µM 15.8% | [6]; 10 µM 57.6% | [7]; 10 µM 10.3% | [9]; 10 µM unless noted 24.5% | [11]; 10 µM 36.1% | [12]; 10 µM 35.7% | [13]; 10 µM unless noted 43.4% | [14]; 10 µM 20.6% | [15]; 10 µM 20% | [16]; 10 µM 13.1%
active: [5]; 10 µM 8.17% | [8]; 10 µM 8.83% | [17]; 10 µM 3.09%

COc1ccc(CC(=O)c2ccc(O)cc2O)cc1
inactive: [1]; 10 µM 104% | [2]; 10 µM 133% | [3] 122% | [4]; 10 µM 88.4% | [5]; 10 µM 115% | [6]; 10 µM 94.4% | [7]; 10 µM 96.5% | [8]; 10 µM 207% | [9]; 10 µM unless noted 138% | [10]; 10 µM 98.7% | [11]; 10 µM 128% | [12]; 10 µM 117% | [13]; 10 µM unless noted 144% | [14]; 10 µM 132% | [15]; 10 µM 113% | [16]; 10 µM 99.3% | [17]; 10 µM 119%

CC(=O)Nc1cc(C)ccc1C
inactive: [1]; 10 µM 95.1% | [2]; 10 µM 98.7% | [4]; 10 µM 107% | [5]; 10 µM 106% | [6]; 10 µM 106% | [19] 96.1% | [7]; 10 µM 106% | [8]; 10 µM 102% | [9]; 10 µM unless noted 112% | [10]; 10 µM 102% | [11]; 10 µM 92.9% | [12]; 10 µM 112% | [13]; 10 µM unless noted 105% | [14]; 10 µM 101% | [15]; 10 µM 101% | [16]; 10 µM 96.8% | [17]; 10 µM 101%

CN(C)C(=S)SC(=S)N(C)C
inactive: [1]; 10 µM 92.1% and 108% | [2]; 10 µM 104% | [3] 101% and 86% | [4]; 10 µM 112% and 103% | [5]; 10 µM 98.7% and 91.3% | [6]; 10 µM 97.9% and 108% | [7]; 10 µM 96.7% and 105% | [8]; 10 µM 81.5% and 49.1% | [9]; 10 µM unless noted 108% and 104% | [10]; 10 µM 58% and 75.7% | [11]; 10 µM 84.7% and 85% | [12]; 10 µM 105% and 122% | [13]; 10 µM unless noted 108% and 109% | [14]; 10 µM 107% and 95.8% | [15]; 10 µM 100% and 101% | [16]; 10 µM 93.5% and 101% | [17]; 10 µM 96.5% and 77.5%

CCCCCC(C)c1ccc(O)c(C)c1 (stereo not given)
inactive: [1]; 10 µM 104% | [2]; 10 µM 96% | [4]; 10 µM 98.4% | [5]; 10 µM 107% | [6]; 10 µM 98% | [19] 88.2% | [20] 113% | [7]; 10 µM 93.6% | [8]; 10 µM 111% | [9]; 10 µM unless noted 103% | [10]; 10 µM 90.6% | [13]; 10 µM unless noted 113% | [14]; 10 µM 98.3% | [15]; 10 µM 95.5% | [16]; 10 µM 103% | [17]; 10 µM 99.3%

NC(=O)SCC(=O)NNc1ccccc1
inactive: [1]; 10 µM 112% | [2]; 10 µM 93.1% | [4]; 10 µM 93.8% | [5]; 10 µM 98.8% | [6]; 10 µM 92.2% | [19] 85.2% | [20] 85.3% | [7]; 10 µM 108% | [8]; 10 µM 100% | [9]; 10 µM unless noted 99.6% | [10]; 10 µM 101% | [12]; 10 µM 89.2% | [13]; 10 µM unless noted 112% | [14]; 10 µM 92.8% | [15]; 10 µM 94.6% | [16]; 10 µM 103% | [17]; 10 µM 91.6%

CCN(CC)c1ccc(NC(C(=O)c2ccccc2)c2ccccc2)cc1 (stereo not given)
inactive: [1]; 10 µM 44.4% | [2]; 10 µM 60.1% | [3] 82.9% | [4]; 10 µM 123% | [5]; 10 µM 80.4% | [6]; 10 µM 73.7% | [19] 21.8% | [8]; 10 µM 20.5% | [9]; 10 µM unless noted 24.4% | [10]; 10 µM 10.4% | [11]; 10 µM 28.7% | [15]; 10 µM 61.2% | [17]; 10 µM 68.3%
active: [7]; 10 µM -57.1% | [12]; 10 µM -34.1% | [13]; 10 µM unless noted 4.61% | [14]; 10 µM -22.8% | [16]; 10 µM -50.1%

OCC1OC(n2cnc3c(=S)nc[nH]c32)C(O)C1O (stereo not given)
inactive: [1]; 10 µM 104% and 71.8% | [2]; 10 µM 100% and 63.7% | [4]; 10 µM 115% and 53.9% | [5]; 10 µM 113% and 62% | [6]; 10 µM 56.6% and 61.8% | [20] 99.6% and 101% | [7]; 10 µM 100% and 35.1% | [8]; 10 µM 116% and 47.5% | [9]; 10 µM unless noted 98.4% and 51.9% | [10]; 10 µM 124% and 41.6% | [11]; 10 µM 87.3% and 53.3% | [12]; 10 µM 99.2% and 61.9% | [13]; 10 µM unless noted 98.2% and 70.2% | [14]; 10 µM 109% and 53.9% | [15]; 10 µM 101% and 41.7% | [16]; 10 µM 103% and 31.8% | [17]; 10 µM 105% and 52.7%
77.3% (inactive) and 3.94% (active): [19]

COC1OCC(O)C(O)C1O (stereo not given)
inactive: [1]; 10 µM 98.3% | [2]; 10 µM 108% | [3] 99.8% | [4]; 10 µM 102% | [5]; 10 µM 104% | [6]; 10 µM 103% | [20] 101% | [7]; 10 µM 101% | [8]; 10 µM 107% | [9]; 10 µM unless noted 105% | [10]; 10 µM 104% | [11]; 10 µM 103% | [12]; 10 µM 110% | [13]; 10 µM unless noted 106% | [14]; 10 µM 98.4% | [15]; 10 µM 105% | [16]; 10 µM 107% | [18] 101%

Nc1nc(=S)c2ncn(C3OC(CO)C(O)C3O)c2[nH]1 (stereo not given)
inactive: [1]; 10 µM 102% and 25.8% | [2]; 10 µM 113% and 35.5% | [4]; 10 µM 106% and 35.4% | [6]; 10 µM 29.5% | [7]; 10 µM 103% and 22.2% | [8]; 10 µM 155% and 12.4% | [9]; 10 µM unless noted 108% and 23.2% | [10]; 10 µM 108% | [11]; 10 µM 170% and 15% | [12]; 10 µM 105% and 26.1% | [14]; 10 µM 101% and 34.5% | [15]; 10 µM 109% and 18.3% | [16]; 10 µM 107% and 22.3% | [17]; 10 µM 98.9% and 31.5%
120% (inactive) and 9.3% (active): [5]; 10 µM
108% (inactive) and -8.38% (active): [13]; 10 µM unless noted
96.7% (inactive) and -12% (active): [19]
